This passage reports composite z-score, composite Z-score and z-score results from PubChem BioAssay.

SMILES strings stand for the structures. Activity calls are given as the source filed them.

The target in one assay is Albumin (Bos taurus) (UniProt P02769). Kind of assay: compounds binding labelled BSA control protein – biochemical, small-molecule microarray, Alexa647 label, 635/667 nm fluorescence, artefact control for SMM control protein annotation, profiling panel (AID 1118).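 Also: score merges 667 nm emission intensity and signal-to-noise per printed compound spot.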 Particulars: BSA-A647 binding, fluorescence 635 nm, higher = more signal.
Assay [1] in a line: probe aXIP binding to arrayed compounds – biochemical, NeuroSMM set, 635/667 nm fluorescence, primary screen (AID 1119).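 Also: probe is the protein aXip251-270 applied at 1 µg/mL to compound-printed slides; binding of probe to printed compounds measured as 667 nm fluorescence plus signal to noise.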 Particulars: small-molecule microarray, higher = more signal, called active from +8 up or from −8 down.
Assay [2] is described as follows: probe aNOTCH3 binding on compound microarray – biochemical, small-molecule microarray, 635/667 nm fluorescence, primary screen (AID 1120).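 Also: probe is a biotin-tagged antibody raised against NOTCH3 rather than NOTCH3 protein; score merges spot fluorescence near 667 nm with spot signal to noise.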 Particulars: higher = more signal.
Assay [3] in a line: probe aNOTCH2 binding on compound microarray – biochemical, small-molecule microarray, 635/667 nm fluorescence, primary screen (AID 1121).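 Also: score merges feature fluorescence read at 667 nm with its signal to noise.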 Particulars: higher = more signal.
The target in assay [4] is Carbonic anhydrase 2 (Homo sapiens) (UniProt P00918). The assay is described as follows: compounds binding carbonic anhydrase 2 – biochemical, small-molecule microarray, Alexa647-labelled CAII, profiling panel (AID 1122). The conditions noted are these: CAII-A647 binding fluorescence, higher = more signal.
Assay [5] can be described thus: COS7 lysate on small-molecule microarray, probe aHis, 635 nm (AID 1123).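 Also: z-score combines 667nm fluorescence intensity with signal-to-noise per printed compound spot.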 The conditions noted are these: COS7 cell lysate, fluorescence, higher = more signal.
A short description of assay [6]: probe aLAP1 signal on lysate-treated microarray – cell lysate, small-molecule microarray, COS7 lysate, primary screen (AID 1124).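 Also: lysate comes from COS7 cells expressing LAP1 and is applied at 0.3 µg/mL; score merges spot fluorescence near 667 nm with signal-to-noise over triplicate slides.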 Particulars: probe aLAP1, fluorescence, higher = more signal.
For another assay, the system named is Sam68 (KHDRBS1). The assay is described as follows: compounds binding KHDRBS1 protein – biochemical, small-molecule microarray, 635 nm fluorescence, primary screen (AID 1125).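 Also: score merges 667 nm channel intensity with signal to noise over triplicate slides.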 Particulars: higher = more signal.
Assay [7] deals with Chordin-like protein 2 (CHRDL2). Kind of assay: compounds binding chordin-like 2 – biochemical, small-molecule microarray, 635 nm fluorescence, primary screen (AID 1126).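 Also: printed compound slides probed with Chrdl2 protein at 4 µg/mL for 1 h at 4 C; score merges 667 nm emission intensity with signal to noise over three replicate slides.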 Particulars: fluorescence 635 nm, higher = more signal.
Assay [8] concerns the target Concanavalin-A (Canavalia ensiformis) (UniProt P02866). The assay is described as follows: compounds binding concanavalin A lectin – biochemical, small-molecule microarray, Alexa647 label, 635 nm, artefact control for SMM control protein annotation, primary screen (AID 1127).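 Also: z combines 667 nm emission intensity with signal-to-noise across three replicate slides.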 The conditions noted are these: ConA-A647 binding fluorescence, higher = more signal.
A short description of assay [9]: compounds binding Alexa647 anti-His antibody – biochemical, small-molecule microarray, 635 nm fluorescence, artefact control for SMM control protein annotation, primary screen (AID 1128).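 Also: score merges feature fluorescence with signal-to-noise for each printed compound spot.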 The conditions noted are these: higher = more signal.
Assay [10] deals with Human papillomavirus type 1a E7 protein (residues 1-88). The assay is described as follows: HPV1a E7 small-molecule binders, primary screen, biochemical, small-molecule microarray, residues 1-88, 635 nm (AID 1129). Particulars: small-molecule microarray binding, fluorescence 635 nm; higher = more signal.
Assay [11] concerns the target Focal adhesion kinase 1 (Homo sapiens) (UniProt Q05397). The assay is described as follows: PTK2 protein binding on printed compound slides – biochemical, small-molecule microarray, 635/667 nm fluorescence, BSA, DTT, primary screen (AID 1130).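 Also: composite of spot emission at 667 nm and signal to noise over triplicate slides.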 Particulars: 635 nm fluorescence, higher = more signal.
For assay [12], the system named is Fibrinogen (Alexa647-labelled). Kind of assay: Alexa647-fibrinogen binding to printed small molecules – biochemical, small-molecule microarray, 635/667 nm fluorescence, artefact control for SMM control-protein annotation, profiling panel (AID 1131).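 Also: z-score merges 667 nm fluorescence with per-spot signal-to-noise over triplicate slides.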 The conditions noted are these: fibrinogen-A647 binding fluorescence, higher = more signal.
The target of assay [13] is Follistatin (Homo sapiens) (UniProt P19883). The assay is described as follows: FST protein binding to printed compounds – biochemical, small-molecule microarray, 635/667 nm fluorescence, primary screen (AID 1132). Particulars: 635 nm fluorescence, higher = more signal.
Assay [14] concerns the target Fibroblast growth factor 2 (Homo sapiens) (UniProt P09038). Kind of assay: basic fibroblast growth factor binding to printed compounds – biochemical, small-molecule microarray, 635/667 nm fluorescence, primary screen (AID 1133). Particulars: FGF2, fluorescence 635/667, higher = more signal.
Assay [15] can be described thus: JC-1 mitochondrial potential readout, lung cancer cells – cell-based, A549, JC-1 fluorescence, basal, 24 h, 100 nL, profiling panel (AID 1138).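 Also: A549 lung adenocarcinoma cells under basal conditions with no added stimulus; test concentration not given here.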 The conditions noted are these: higher = more signal.
Another assay concerns Lefty1. The assay is described as follows: Lefty1 protein binding to printed compounds – biochemical, small-molecule microarray, 635/667 nm fluorescence, primary screen (AID 1139). The conditions noted are these: fluorescence 635/667, higher = more signal.
For assay [16], the system named is wheat germ agglutinin (Triticum aestivum), Alexa647-labelled. The assay is described as follows: Alexa647-WGA lectin binding to printed small molecules – biochemical, small-molecule microarray, 635/667 nm fluorescence, artefact control for SMM control-protein annotation, profiling panel (AID 1140).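 Also: score merges 667 nm feature emission with signal to noise over triplicate slides.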 The conditions noted are these: WGA-A647 binding, 635 nm fluorescence, higher = more signal.

Assay [17] deals with Luciferin 4-monooxygenase (Photinus pyralis) (UniProt P08659). The assay is described as follows: inhibition of purified Photinus pyralis luciferase – biochemical, luminescence, purified enzyme, 2006 set, primary screen (AID 1141).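 Also: cell-free assay with purified firefly luciferase at 100 ng per well in PBS; test concentration not given here.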 The conditions noted are these: purified firefly luciferase, SteadyGlo luminescence, 30 min; higher = more signal, called active from +8 up or from −8 down.
Luciferin 4-monooxygenase (Photinus pyralis), sequence (P08659 whole entry, looked up): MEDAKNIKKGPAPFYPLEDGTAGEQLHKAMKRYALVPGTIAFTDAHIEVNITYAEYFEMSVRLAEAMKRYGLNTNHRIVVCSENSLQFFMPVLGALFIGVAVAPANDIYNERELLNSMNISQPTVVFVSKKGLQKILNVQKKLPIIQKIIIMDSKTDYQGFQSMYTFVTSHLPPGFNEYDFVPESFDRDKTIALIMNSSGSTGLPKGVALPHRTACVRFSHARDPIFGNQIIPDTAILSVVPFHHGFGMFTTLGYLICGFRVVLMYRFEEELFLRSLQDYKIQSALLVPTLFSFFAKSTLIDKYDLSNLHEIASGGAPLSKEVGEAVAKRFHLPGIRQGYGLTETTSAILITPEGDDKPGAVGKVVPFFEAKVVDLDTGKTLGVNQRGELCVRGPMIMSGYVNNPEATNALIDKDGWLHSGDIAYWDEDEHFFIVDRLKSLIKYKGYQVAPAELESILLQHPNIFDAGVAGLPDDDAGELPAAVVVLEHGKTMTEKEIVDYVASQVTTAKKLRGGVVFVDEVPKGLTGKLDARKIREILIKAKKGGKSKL

Albumin (Bos taurus), sequence (P02769 whole entry, looked up): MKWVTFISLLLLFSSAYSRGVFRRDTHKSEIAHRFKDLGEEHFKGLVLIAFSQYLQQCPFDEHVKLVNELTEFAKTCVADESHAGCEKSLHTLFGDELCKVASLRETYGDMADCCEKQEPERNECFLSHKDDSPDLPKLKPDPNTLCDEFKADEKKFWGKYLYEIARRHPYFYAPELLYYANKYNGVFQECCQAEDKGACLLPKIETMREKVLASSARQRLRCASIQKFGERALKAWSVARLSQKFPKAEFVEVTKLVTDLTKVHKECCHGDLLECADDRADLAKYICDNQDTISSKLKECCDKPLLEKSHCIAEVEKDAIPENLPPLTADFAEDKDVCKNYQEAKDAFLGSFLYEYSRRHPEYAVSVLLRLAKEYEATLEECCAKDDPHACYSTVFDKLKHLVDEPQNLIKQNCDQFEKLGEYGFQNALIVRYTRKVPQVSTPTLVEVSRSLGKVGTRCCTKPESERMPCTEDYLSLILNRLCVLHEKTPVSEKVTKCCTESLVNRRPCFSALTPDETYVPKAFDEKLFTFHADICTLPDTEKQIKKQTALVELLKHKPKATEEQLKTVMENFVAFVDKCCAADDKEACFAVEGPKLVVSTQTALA
Follistatin (Homo sapiens), sequence (P19883 whole entry, looked up): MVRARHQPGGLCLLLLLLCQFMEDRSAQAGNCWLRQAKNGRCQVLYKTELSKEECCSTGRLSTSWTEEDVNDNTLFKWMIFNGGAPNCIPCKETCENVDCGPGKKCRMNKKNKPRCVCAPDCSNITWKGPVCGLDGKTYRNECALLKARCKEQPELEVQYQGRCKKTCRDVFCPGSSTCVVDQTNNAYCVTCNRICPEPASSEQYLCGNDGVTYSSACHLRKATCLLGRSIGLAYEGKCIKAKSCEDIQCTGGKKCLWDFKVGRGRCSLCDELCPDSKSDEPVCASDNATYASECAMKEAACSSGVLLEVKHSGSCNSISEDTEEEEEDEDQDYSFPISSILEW
Concanavalin-A (Canavalia ensiformis), sequence (P02866 whole entry, looked up): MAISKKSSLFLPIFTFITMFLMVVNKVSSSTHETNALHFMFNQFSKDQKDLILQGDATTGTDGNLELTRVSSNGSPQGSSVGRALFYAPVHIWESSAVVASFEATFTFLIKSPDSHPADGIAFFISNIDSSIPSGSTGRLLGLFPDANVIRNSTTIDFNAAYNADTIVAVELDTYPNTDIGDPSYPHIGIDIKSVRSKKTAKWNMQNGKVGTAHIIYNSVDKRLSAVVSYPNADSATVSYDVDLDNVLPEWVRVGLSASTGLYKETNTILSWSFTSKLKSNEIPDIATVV
Fibroblast growth factor 2 (Homo sapiens), sequence (P09038 whole entry, looked up): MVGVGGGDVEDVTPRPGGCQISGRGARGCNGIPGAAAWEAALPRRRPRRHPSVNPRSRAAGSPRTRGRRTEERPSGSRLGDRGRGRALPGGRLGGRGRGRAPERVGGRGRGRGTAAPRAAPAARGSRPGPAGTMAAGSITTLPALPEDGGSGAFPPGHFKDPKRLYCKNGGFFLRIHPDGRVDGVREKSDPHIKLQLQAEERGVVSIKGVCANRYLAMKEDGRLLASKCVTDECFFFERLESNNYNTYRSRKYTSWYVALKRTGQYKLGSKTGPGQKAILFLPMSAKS
Focal adhesion kinase 1 (Homo sapiens), sequence (Q05397 whole entry, looked up): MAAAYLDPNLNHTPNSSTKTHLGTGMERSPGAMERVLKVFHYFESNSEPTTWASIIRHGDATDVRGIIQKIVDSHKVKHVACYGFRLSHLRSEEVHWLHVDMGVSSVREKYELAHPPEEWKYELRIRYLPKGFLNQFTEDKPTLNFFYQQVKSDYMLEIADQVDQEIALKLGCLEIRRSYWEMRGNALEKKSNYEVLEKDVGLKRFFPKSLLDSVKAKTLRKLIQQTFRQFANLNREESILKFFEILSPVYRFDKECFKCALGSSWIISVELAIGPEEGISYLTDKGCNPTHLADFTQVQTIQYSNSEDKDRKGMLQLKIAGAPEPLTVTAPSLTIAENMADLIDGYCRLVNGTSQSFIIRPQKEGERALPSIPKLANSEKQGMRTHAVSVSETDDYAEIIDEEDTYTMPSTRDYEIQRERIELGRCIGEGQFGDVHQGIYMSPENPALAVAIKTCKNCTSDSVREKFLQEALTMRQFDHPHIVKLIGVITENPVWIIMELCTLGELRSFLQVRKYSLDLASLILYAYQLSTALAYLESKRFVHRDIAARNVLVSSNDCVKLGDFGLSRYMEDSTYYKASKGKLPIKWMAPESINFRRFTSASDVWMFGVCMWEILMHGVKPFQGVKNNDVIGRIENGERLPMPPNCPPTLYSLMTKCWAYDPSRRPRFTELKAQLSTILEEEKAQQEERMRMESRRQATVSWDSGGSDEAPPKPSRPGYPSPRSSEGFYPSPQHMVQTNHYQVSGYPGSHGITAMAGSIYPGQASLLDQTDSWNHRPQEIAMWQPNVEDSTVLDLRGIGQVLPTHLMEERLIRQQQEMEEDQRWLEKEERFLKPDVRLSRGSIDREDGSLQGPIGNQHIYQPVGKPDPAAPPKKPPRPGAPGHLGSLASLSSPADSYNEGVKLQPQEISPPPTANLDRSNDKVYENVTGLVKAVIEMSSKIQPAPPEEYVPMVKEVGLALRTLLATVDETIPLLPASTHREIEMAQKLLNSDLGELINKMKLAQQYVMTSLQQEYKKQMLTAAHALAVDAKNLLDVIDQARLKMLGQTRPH

For the compound `COC(=O)[C@@]1(Cc2ccc(OC)cc2)[C@H]2c3cc(C(=O)N(C)C)n(Cc4ccc(C)c(F)c4F)c3C[C@H]2CN1C(=O)c1ccccc1`, the composite z-score was 0.856 in the assay with Albumin (Bos taurus); 0.0159 in [2]; -0.108 in [3]; 0.535 in assay [4]; 1.41 in [5]; 0.0293 in assay [6]. The composite z-score with Sam68 (KHDRBS1) was 0.138; in [7], -1.22; in assay [8], 0.782; in assay [9] it was 0.158; in assay [10], 0.713; in assay [11], 0.0211. The composite z-score is 0.746 in [12]; -0.266 in assay [13]; -0.869 in assay [14]; -0.826 in the assay on Lefty1; 0.546 in [16]. Besides, the composite Z-score in [1] was 0.0888 (inactive). Also, the z-score in assay [15] is 0.0287; in assay [17], 2.24 (inactive).
In the case of `COCCOC(=O)N1C(=O)[C@@]2(c3cc(C#CCCO)ccc31)[C@H](c1ccc(OCCO)cc1)N1[C@H](c3ccccc3)[C@H](c3ccccc3)OC(=O)[C@H]1[C@@H]2C(=O)NC[C@H](O)c1ccccc1`, the composite z-score with Albumin (Bos taurus) was -0.525; in assay [2], 0.272; in [3], -0.146; in assay [4], 0.484; in [5] it was 1.78; in assay [6], 0.54. Besides, the composite z-score with Sam68 (KHDRBS1) was 1.29; in assay [7], 0.716; in [8], 1.05; in assay [9], 1.23; in [10], 1.21; in [11], 0.76. For the same compound, the composite z-score in [12] turned out to be 0.883; in assay [13], 1.39; in [14], 1.36; in the assay on Lefty1, 1.24; in assay [16] it was 0.728. Also, the composite Z-score in assay [1] is 0.463 (inactive). Besides, the z-score in [15] is -1.15; in [17] it was -0.216 (inactive).
As for `COc1cccc([C@@H]2[C@@H](C)CC[C@H]3C(=O)N(C)[C@@H](C(C)C)C(=O)N23)c1`, the composite z-score with Albumin (Bos taurus) was -0.199; in [2] it was -0.0111; in assay [3] it was -0.181; in assay [4], -0.155; in assay [5] it was 0.0706; in [6], -0.343. In addition, the composite z-score was 0.346 with Sam68 (KHDRBS1); 0.466 in assay [7]; 0.416 in assay [8]; 0.381 in assay [9]; 0.694 in assay [10]; 1.24 in [11]. The composite z-score in assay [12] was -0.0271; in [13], 0.388; in assay [14], 0.348; in the assay with Lefty1, 0.915; in assay [16], 0.168. The composite Z-score in assay [1] was 0.4 (inactive). Besides, the z-score in assay [15] is 1.68; in assay [17], -1.56 (inactive).
In the case of `NC(=O)NCC#Cc1ccc2c(c1)[C@]1(C(=O)N2)[C@H](C(N)=O)[C@H]2C(=O)O[C@H](c3ccccc3)[C@H](c3ccccc3)N2[C@@H]1c1ccccc1OCCO`, the composite z-score is 0.284 with Albumin (Bos taurus); 0.121 in [2]; -0.0762 in assay [3]; 0.175 in assay [4]; 0.841 in assay [5]; 0.519 in [6]. In addition, the composite z-score with Sam68 (KHDRBS1) was 0.978; in assay [7], 0.543; in assay [8] it was 0.936; in [9] it was -0.22; in assay [10] it was 1.01; in assay [11] it was -0.0788. In addition, the composite z-score is 0.543 in [12]; 1.23 in [13]; 0.66 in assay [14]; 0.472 with Lefty1; 0.174 in [16]. Also, the composite Z-score in assay [1] was 0.0219 (inactive). Besides, the figures for the z-score in assay [15] and in [17] were -0.525 and 0.171 (inactive), respectively.
Turning to `CCCN1C(=O)[C@@]2(CCS(=O)(=O)c3ccccc3)N=C(c3ccc(OCCCO)cc3)O[C@H]2c2ccccc21`, the composite z-score was -0.676 with Albumin (Bos taurus); 0.0833 in [2]; -0.0956 in [3]; 0.294 in assay [4]; 2.41 in [5]; 0.163 in assay [6]. Further, the composite z-score with Sam68 (KHDRBS1) was found to be 1.3; in assay [7], 0.637; in [8], 0.892; in [9], 2.79; in [10], 1.23; in assay [11], 0.494. Besides, the composite z-score in assay [12] was determined as 0.762; in assay [13], 1.4; in assay [14], 0.961; with Lefty1 it was 0.78; in assay [16] it was 0.46. The composite Z-score in assay [1] was -0.113 (inactive). For the same compound, the z-score in assay [15] was 0.782; in assay [17], -0.869 (inactive).
